SW480 rerep: DNA re-replication induction in SW480 cells. SW480 DNA re-replication, Hoechst DNA content imaging, 48 h. Potency, µM (highest dose often 46.1 µM), for inactives: top-dose re-replication activation, usual class: activators. actives 1.8% (n = 340,000). AID 624297; further: potency means the concentration at half of the fitted maximal effect; % of control where 0% means no effect; nearly all actives have a fitted effect of over 55% in size
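Cells (250 per well) received 23 nL compound or DMSO by pin tool and were kept 48 hr at 37 C, 5% CO2. Nuclei were then stained with Hoechst for 40 min and scanned for DNA content.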
KB-V1 MDR tox: kills drug-selected multidrug resistant KB-V1 cells. KB-V1 MDR cells viability, CellTiter-Glo, 72 h. Potency, µM (top dose mostly 46.1 µM), usual class: cytotoxic. actives 3.4% (n = 400,000). AID 1347076; further: potency means the concentration at half of the fitted maximal effect; on the % scale 0 is the no-effect control and ±100 the full control effect; nearly all actives have a fitted effect of over 60% in size
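KB-V1, DMEM (no phenol red) + 10% FBS; cpd pin-transferred, titration series; 72 h, 37 degrees C; CellTiter-Glo, luminescence. Data normalized, curve-fit.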
KB-3-1 cytotox: kills parental KB-3-1 adenocarcinoma cells. KB-3-1 viability, CellTiter-Glo ATP luminescence, 72 h. Potency, µM (doses to about 46.1 µM), usual class: cytotoxic. actives 1.4% (n = 400,000). AID 1347075; further: potency means the concentration at half of the fitted maximal effect; on the % scale 0 is the no-effect control and ±100 the full control effect; nearly all actives have a fitted effect of over 60% in size
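72 h, 37 °C compound treatment of KB-3-1 parental cells; CellTiter-Glo added, 10 min, luminescence read. Data corrected against DMSO-only plates and normalized before curve fitting.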
MCF10A rerep: inducers of DNA re-replication in MCF 10A breast cells; MCF 10A DNA re-replication, Hoechst nuclear intensity, 48 h; Potency, µM (series often up to 46.1 µM), for the others: at the top dose activity, positive = re-replication, actives largely listed as activators; actives 2.9% (n = 350,000); AID 624296; further: potency means the concentration at half of the fitted maximal effect; % of control where 0% means no effect; nearly all actives have a fitted effect of over 50% in size
hERG WT inh: KCNH2 (human, wildtype) channel inhibition | Q12809 | U2OS, BacMam KCNH2, thallium flux FluxOr; hits give low values | activity change, % at 1.84 µM | actives 0.37% (n = 340,000);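 active means maximum activity change below -70%; inconclusive means maximum activity change between -70% and -50%; inactive means maximum activity change above -50%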; further: on the % scale 0 is the no-effect control and ±100 the full control effect
Target sequence (Q12809 whole entry, looked up): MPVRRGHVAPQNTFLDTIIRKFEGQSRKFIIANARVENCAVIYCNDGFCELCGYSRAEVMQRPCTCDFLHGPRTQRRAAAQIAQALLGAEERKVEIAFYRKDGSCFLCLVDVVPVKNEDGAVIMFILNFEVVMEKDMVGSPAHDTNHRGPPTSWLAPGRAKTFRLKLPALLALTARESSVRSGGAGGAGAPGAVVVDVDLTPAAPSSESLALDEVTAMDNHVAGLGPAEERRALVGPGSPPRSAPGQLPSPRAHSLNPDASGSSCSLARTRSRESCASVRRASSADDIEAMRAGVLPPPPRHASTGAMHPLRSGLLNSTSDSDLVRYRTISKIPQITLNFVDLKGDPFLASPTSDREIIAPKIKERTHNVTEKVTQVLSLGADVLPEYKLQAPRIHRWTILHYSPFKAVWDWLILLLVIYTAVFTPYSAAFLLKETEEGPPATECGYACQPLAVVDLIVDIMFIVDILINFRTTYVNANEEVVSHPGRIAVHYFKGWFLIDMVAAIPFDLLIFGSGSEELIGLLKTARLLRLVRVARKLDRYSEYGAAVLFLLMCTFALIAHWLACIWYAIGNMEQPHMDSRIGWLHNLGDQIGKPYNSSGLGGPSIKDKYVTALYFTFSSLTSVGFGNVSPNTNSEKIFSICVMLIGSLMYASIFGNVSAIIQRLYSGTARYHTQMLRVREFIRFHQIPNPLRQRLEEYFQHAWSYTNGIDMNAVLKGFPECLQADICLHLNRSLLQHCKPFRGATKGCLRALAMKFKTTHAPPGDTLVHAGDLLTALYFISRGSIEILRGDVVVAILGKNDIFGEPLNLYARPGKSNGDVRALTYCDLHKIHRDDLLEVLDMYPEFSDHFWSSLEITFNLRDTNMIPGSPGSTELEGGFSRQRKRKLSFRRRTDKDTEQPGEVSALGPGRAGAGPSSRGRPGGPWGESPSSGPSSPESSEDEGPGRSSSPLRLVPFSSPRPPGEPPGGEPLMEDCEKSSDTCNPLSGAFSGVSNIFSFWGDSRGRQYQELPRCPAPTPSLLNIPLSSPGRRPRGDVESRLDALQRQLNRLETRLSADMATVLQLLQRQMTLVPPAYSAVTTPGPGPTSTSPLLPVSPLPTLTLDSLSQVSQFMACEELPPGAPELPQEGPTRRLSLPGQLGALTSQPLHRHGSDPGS
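U2OS cells transduced with wild-type KCNH2 virus are loaded with FluxOr dye for 45 min, and thallium flux is measured in kinetic reads before and after stimulation buffer. Rate constants are normalized to DMSO controls.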
KCNH2 3.1 inh: KCNH2 3.1 (human) potassium channel inhibition | U2OS KCNH2 3.1, thallium flux FluxOr; hits give low values | activity change, % (tested at about 1.8 µM) | actives 0.95% (n = 340,000);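 active means maximum activity change below -70%; inconclusive means maximum activity change from -70% to -50%; inactive means maximum activity change above -50%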;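 further: thallium influx rate constant from kinetic fluorescence after stimulation buffer; on the % scale 0 is the no-effect control and ±100 the full control effect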
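FluxOr-based Tl+ influx in U2OS cells transduced with KCNH2 3.1 virus; rate constants normalized to DMSO controls.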
* = called active by the depositor; i = inactive; ? = inconclusive; . = no result shown; [ ] = remark or other dose. Only some compounds are listed: those with a hit (about 7.6% of all), similar ones and a draw of the others. Unless noted, the call rests on the fitted dose curve; in most records, active means well fitted curve in the direction sought with a large enough effect; inconclusive means small, poorly fitted or top-dose-only effect, or another doubt; inactive means no such curve, though single readings can be large; an effect the other way counts as inactive or inconclusive.

SMILES	SW480 rerep	KB-V1 MDR tox	KB-3-1 cytotox	MCF10A rerep	hERG WT inh	KCNH2 3.1 inh
COc1cc(CNc2ccc(N3CCOCC3)cc2)ccc1OCC(=O)NC(C)(C)C	-8.9%	i	i	5.4%	5.3	-3.8
Cc1ccc(C(=O)N/C(=C\c2ccc(-c3ccccc3[N+](=O)[O-])o2)C(=O)NCCCN(C)C)cc1	2.2%	i	i	11.5%	-9.2	-27.7
CCC(CC)NCc1ccc2c(c1)c1ccccc1n2CC	2.3%	?	i	20.6µM*	.	2.8
CC(=O)c1cccc(NC(=O)COC(=O)c2ccc(S(C)(=O)=O)c([N+](=O)[O-])c2)c1	?	i	i	2.59µM*	-0.9	-0.9
O=C(CC1Sc2ccccc2NC1=O)OC(C(=O)NCCc1ccccc1)c1cccnc1 (stereo not given)	-25.1%	?	i	-0.1%	2.6	-7.1
CN1CCC/C1=C/C=C1\SC(=S)NC1=O	-5.0%	i	i	-6.7%	-12.8	-3.1
CCCCNC(=O)CNC(=S)N(Cc1ccccc1)Cc1cccs1	0.1%	?	i	0.5%	-0.2	-17.3
COc1ccc2c(=O)c3c(=O)n(Cc4ccco4)c(-c4cc(OC)c(OC)c(OC)c4)nc3oc2c1	-10.1%	i	i	?	-13.2	3.5
CCOC(=O)c1cc2c(=O)n3ccccc3nc2n(CCCOC)c1=NC(C)=O	?	i	i	?	2.3	-0.9
Cc1cc(Nc2ncc(Cl)cc2Cl)n(-c2ccccc2C)n1	?	i	i	?	1.4	0.6
CCc1c(C)nc2[nH]nc(-c3ccccc3)n2c1=O	-2.6%	i	i	-2.3%	-3.9	19.0
O=C(c1ccc2c(c1)CCN2S(=O)(=O)c1ccccc1)N1CCN(c2cccc(Cl)c2)CC1	.	i	i	.	.	.
Cc1ccc(/C=C2\SC(=S)N(CCC(=O)NCCCN3CCOCC3)C2=O)cc1	3.0%	i	i	?	7.5	19.1
CCN1CCN(c2ccc(NC(=O)COc3ccc(Cl)cc3C)cc2)CC1	14.6µM*	?	?	?	11.6	-21.9
COC(=O)c1c(NC(=O)C2CCCO2)sc2c1CCC2 (stereo not given)	-4.1%[9.22 µM]	i	i	-4.7%	-14.2	5.6
Cc1cc(NC(=O)CSCC(=O)Nc2ccccc2Oc2ccccc2)no1	-9.5%	10.3µM*	?	21.0%	-0.1	-3.0
Oc1cccc2ccc(N3CCOCC3)nc12	-4.7%	i	i	6.8%	-2.4	21.9
CC(=O)c1c(C)[nH]c(C(=O)OCC(=O)NCc2cccs2)c1C	-6.2%	13µM*	?	7.2%	8.9	7.0
FC(F)(F)c1ccc2c(c1)[nH]c(=S)n2C1CC1	-12.9%	?	i	-1.0%	-161.6*	-200.7*
COc1ccc(NC(=O)Cn2nnc(C(=O)NCc3ccccc3)c2N)c(OC)c1	?	i	?	16.4µM*	-12.4	-10.7
CC(C)(C)c1ccc(NC(=O)COC(=O)c2ccccc2OCC(=O)Nc2ccc(Br)cc2)cc1	.	i	i	.	.	.
O=C(CN(Cc1ccccc1)S(=O)(=O)c1ccc(F)cc1)NCCC1=CCCCC1	-1.8%	?	i	9.8%	-48.0	-39.4
CCCCOC(=O)NC1CCc2cc(OC)c(OC)c(OC)c2-c2ccc(SC)c(=O)cc21 (stereo not given)	?	0.291µM*	0.146µM*	?	2.9	-21.2
Cc1cc2cc(C#N)c(N3CCN(S(C)(=O)=O)CC3)nc2cc1C	-1.9%	18.4µM*	i	-52.9%	4.4	-22.3

Compound activity (PubChem BioAssay)
